For 20 compounds, Percent Effect results are on record in ChEMBL document CHEMBL3988442, “University of Dundee, Small-Polar-MMV Screening Library” (2021).

Each structure is given as a SMILES string.

The assay has as its target T1, Aspartate--tRNA(Asp/Asn) ligase (Mycobacterium tuberculosis (strain ATCC 25618 / H37Rv)) (UniProt P9WFW3).
T1 sequence (whole entry): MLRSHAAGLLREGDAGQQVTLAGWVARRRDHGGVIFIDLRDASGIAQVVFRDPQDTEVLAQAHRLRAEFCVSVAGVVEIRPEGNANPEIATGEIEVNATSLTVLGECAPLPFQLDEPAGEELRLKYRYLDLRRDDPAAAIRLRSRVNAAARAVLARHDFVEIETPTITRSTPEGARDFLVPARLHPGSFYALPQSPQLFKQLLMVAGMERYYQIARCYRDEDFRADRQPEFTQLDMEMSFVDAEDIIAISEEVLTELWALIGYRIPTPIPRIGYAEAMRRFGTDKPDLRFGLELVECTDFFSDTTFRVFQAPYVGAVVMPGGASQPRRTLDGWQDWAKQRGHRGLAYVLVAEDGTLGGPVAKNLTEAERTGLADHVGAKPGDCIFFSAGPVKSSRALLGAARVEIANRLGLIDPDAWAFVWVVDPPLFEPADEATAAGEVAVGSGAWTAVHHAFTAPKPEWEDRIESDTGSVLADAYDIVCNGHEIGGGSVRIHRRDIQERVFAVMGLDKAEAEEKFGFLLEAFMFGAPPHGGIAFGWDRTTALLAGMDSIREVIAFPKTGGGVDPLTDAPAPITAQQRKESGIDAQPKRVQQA
Description: Assay for Asp RNA synthetase-1 from Mycobacterium tuberculosis. Further details: scale not given: in the data most compounds retested in dose-response had high values. Type of assay: functional. The following applies: 30 µM.
As for `Cc1cc(NC(=O)CN2CCc3nn(C)c(=O)cc3C2)on1`, the Percent Effect came to 11.6%. In the case of `Cc1cc(NC(=O)CN2CCCC2c2noc(C3CC3)n2)no1` (stereo not given), the Percent Effect was determined as 0.92%.

In the case of `O=C(O)CCc1cccc(C2CCCN2Cc2ccc(F)c(F)c2)n1` (stereo not given), the Percent Effect is -0.372%. As to `COC(=O)C1CCN(C(=O)CN2CCN(c3cccc(C)c3)CC2)CC1`, the Percent Effect is -0.137%. For `O=C1N(CC2CC2)CCC12CCN(c1ncccn1)CC2`, the Percent Effect was 3.3%. For the compound `CCc1cnc(N2CCC(=O)N(CC3CC3)C(C(C)C)C2)nc1` (stereo not given), the Percent Effect came to 1.33%. The same measure for `CCOc1nnc(CNC2CCCN(c3ccc(C)nn3)C2)s1` (stereo not given): 9.48%. For the compound `O=C(c1ccc(F)cc1F)N1CC[C@H](O)[C@@H](N2CCOCC2)CC1`, the Percent Effect stood at 0.28%.

Turning to `Cn1cccc1CNC(=O)CCCc1nnc2ccccn12`, the Percent Effect came out at 1.36%. Consider `CC(Cn1cccn1)NC(=O)Cc1cccs1` (stereo not given), for which the Percent Effect was -2.6%.

For `Cc1cccc(CN2C(=O)CO[C@@H]3CN(CCO)C[C@H]32)c1`, the Percent Effect is -4.77%.

Consider `CSCC[C@H](N)C(=O)NCc1cc2n(n1)CCCN(C(=O)C1CCC1)C2`, for which the Percent Effect was -3.26%. Turning to `c1cnnc(N2CCCC(NCc3nnc(-c4ccco4)o3)C2)c1` (stereo not given), the Percent Effect is -0.7%. As for `N#Cc1ccc(F)c(CN2CCCC2Cn2cccn2)c1` (stereo not given), the Percent Effect was determined as 0.262%. On to `CCn1nc(C)c(CCNC(=O)C2CCCN(CC(N)=O)C2)c1C` (stereo not given), for which the Percent Effect was -2.59%.

`CS(=O)(=O)CCN1CCC2(CCCN(C3CCOCC3)C2=O)C1` (stereo not given): the Percent Effect stood at 1.8%. In the case of `CC1CCCN(C(=O)c2csc(S(N)(=O)=O)c2)CC1` (stereo not given), the Percent Effect worked out at 0.324%. For the compound `Cc1ccc2c(c1)CN(C(=O)c1ccccc1F)C(CN(C)C)CO2` (stereo not given), the Percent Effect was determined as 5.11%. Consider `Clc1cc(CN2CCCC2Cn2cncn2)c2ncccc2c1` (stereo not given), for which the Percent Effect is -0.0583%.

On to `CCc1ccc(OCC(O)CN2CCC(O)CC2)cc1` (stereo not given), for which the Percent Effect worked out at 3.31%.
